Test results reported in PubChem BioAssay (NCATS).
Inconclusive results are not listed. A number with no mark means an inactive call. The source made the active and inactive calls. The call rests on the fitted dose curve; in most records, active means well fitted inhibition curve with a large enough effect; inconclusive means small, poorly fitted or top-dose-only effect; inactive means no such curve, though single readings can be large or run the other way.

Test: qHTS assay for measurement of the activity of small molecule inhibitors on Zika virus induced Caspase-3 activity in human iPSC derived neural progenitor cells (hNPCs) (AID 1224857); further: % of control where 0% means no effect; nearly all actives have a fitted effect of over 65% in size
Conditions: hNPCs ZIKV-induced caspase-3/7, Caspase-Glo luminescence, 6 h; series mostly up to 45.7 µM; activity change, negative = inhibition: at the top concentration
Summary of the method: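 Cells were plated at 350 per well and grown 16 to 20 hours. Compound pretreatment lasted one hour, after which ZIKV (2 FFU/cell) was added for 6 hours. Percent inhibition was normalized between uninfected and infected controls.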

Row | Structure (SMILES) | activity change, negative = inhibition | Potency
1 | FC(F)(F)c1cccc(C2=CCN(CCc3ccc4ccccc4c3)CC2)c1 | -12.7% | 
2 | Oc1ccc(Cl)cc1Cc1ccccc1 |  | inactive
3 | NCC(CC(=O)O)c1ccc(Cl)cc1 (stereo unspecified) |  | inactive
4 | CC(=O)Nc1cc([As](=O)(O)O)ccc1O | -2% | 
5 | CCN(CC)CCOC(=O)C(O)(c1ccccc1)c1ccccc1 | -4.55% | 
6 | CC[N+]1(C)CCCC(OC(=O)C(O)(c2ccccc2)c2ccccc2)C1 (stereo unspecified) | 2.28% | 
7 | Clc1ccc(CCC(Cn2ccnc2)Sc2c(Cl)cccc2Cl)cc1 (stereo unspecified) |  | inactive
8 | NCCc1cc(O)c(O)cc1O | -5.24% | 
9 | Cc1ccc(-c2nc3ccc(C)cn3c2CC(=O)N(C)C)cc1 | -7.94% | 
10 | CCC(COC(=O)c1cc(OC)c(OC)c(OC)c1)(c1ccccc1)N(C)C (stereo unspecified) | -2.35% | 
11 | N[C@@H](Cc1ccc(Oc2cc(I)c(O)c(I)c2)c(I)c1)C(=O)O | -3.81% | 
12 | CCC(C(N)=O)N1CCCC1=O (stereo unspecified) | -3.84% | 
13 | Clc1cccc(N2CCNCC2)c1 | 2.41% | 
14 | C=C1C[C@@H]2[C@H](CC[C@]3(C)C(=O)CC[C@@H]23)[C@@]2(C)C=CC(=O)C=C12 | 2.99% | 
15 | NCC(O)c1ccc(O)cc1 (stereo unspecified) |  | inactive
16 | Oc1ccccc1-c1ccccc1 | 18.2% | 
17 | CC(C)(N)Cc1ccc(Cl)cc1 | 14.1% | 
18 | CC(C)(C)NCC(O)c1cc(Cl)c(N)c(Cl)c1 (stereo unspecified) | 13.7% | 

Row | Structure (SMILES) | activity change, negative = inhibition | Potency
19 | Clc1ccc(COC(Cn2ccnc2)c2ccc(Cl)cc2Cl)cc1 (stereo unspecified) |  | inactive
20 | O=C(O)c1ccc2[nH]cc(CCCCN3CC=C(c4ccccc4)CC3)c2c1 | -5.36% | 
21 | C[C@]12CC[C@H]3[C@@H](CCC4=CC(=O)CC[C@@H]43)[C@@H]1CC[C@@H]2OC(=O)CCc1ccccc1 | 69% | 
22 | Cc1ccc(S(=O)(=O)N[C@@H](CCCCN)C(=O)CCl)cc1 |  | inactive
23 | CC(=O)[C@H]1CC[C@H]2[C@@H]3CC[C@H]4C[C@](C)(O)CC[C@]4(C)[C@H]3CC[C@]12C |  | inactive
24 | C=C1CC[C@@]2(O)[C@H]3Cc4ccc(O)c5c4[C@@]2(CCN3CC2CC2)[C@H]1O5 | -1.6% | 
25 | CCOC(=O)C1(c2ccccc2)CCN(CCC(C#N)(c2ccccc2)c2ccccc2)CC1 | -1.02% | 
26 | O=[N+]([O-])c1cc([As](=O)(O)O)ccc1O | 17.5% | 
27 | C#CCOC(C(=O)OCCN(C)C)(c1ccccc1)c1ccccc1 | 7.91% | 
28 | Oc1cc(Cl)ccc1Oc1ccc(Cl)cc1Cl |  | inactive
29 | CN1C(=S)CN=C(c2ccccc2)c2cc(Cl)ccc21 | -0.201% | 
30 | CCCN1CCC[C@@H]2Cc3nc(N)ncc3C[C@H]21 | 13.9% | 
31 | c1ccc(C2CC2)c(OCC2=NCCN2)c1 |  | inactive
32 | Cc1cccc(C)c1NC1=NCCCS1 |  | inactive
33 | CC1NCCOC1c1ccccc1 (stereo unspecified) | 8.48% | 
34 | CC[N+](CC)(CC)CC |  | inactive
35 | Cc1ccc2c(c1)C1CN(C)CCC1N2 (stereo unspecified) | 4.04% [at 20.5 µM] | 
36 | CCN(C(C)=O)c1cccc(-c2ccnc3c(C#N)cnn23)c1 | -3.39% | 
